The structures appear in SMILES notation. “And” between values parts separate entries of the source, which are not always exact repeats. Equal values may be shown once. Records with an inconclusive call do not appear. The source made the active and inactive calls. Unless noted, calls follow the shape of the dose curve; as a rule, active = well fitted curve in the direction sought with a large enough effect; inconclusive = small, poorly fitted or top-dose-only effect, or another doubt; inactive = no such curve, though single readings can be large; an effect the other way counts as inactive or inconclusive.

A short description of assay [1]: Validation of Assay for Modulators of Lamin A Splicing (AID 1459; active = well fitted curve in the direction sought with a large enough effect in the signal ratio; the % refers to the signal ratio;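 also: cells exposed to compound for two days before reading; 0% is about no effect; ratio rise marks activators and ratio drop marks inhibitors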). In outline: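 Splicing correction is reported by an EGFP-containing lamin A minigene in stably transfected S3 HeLa cells, while DsRed2 controls for viability and nonspecific signal. Cells are exposed to compounds for 48 hrs before the GFP over RFP ratio is taken.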
A short description of assay [2]: qHTS Assay for Lipid Storage Modulators (AID 1519; calls by dose curve; as to activity change, negative = inhibition: % is scaled to controls: 0 for no effect and ±100 for the full control effect). As to conditions: Drosophila S3 cells, BODIPY lipid droplet/cell ratio, laser cytometry, cells loaded with oleic acid; for activity change, negative = inhibition: at 57.5 µM (top of the series). In outline: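 Cells seeded at 5,000 per well were treated with compounds over a concentration series and loaded with oleic acid (400 uM, as added). Lipid droplet fluorescence (488 nm excitation, 500-530 nm channel) was read by laser-scanning cytometry and normalized to 20 uM Triacsin C.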
(In general: In qHTS, concentration-response curves come from the screen itself.)

Assay [3] has as its target DNA repair nuclease/redox regulator APEX1 (Homo sapiens) (UniProt P27695). Kind of assay: qHTS Validation Assay for Inhibitors of the Human Apurinic/apyrimidinic Endonuclease 1 (APE1) (AID 1705;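 also: TAMRA fluorescence gain over two minutes as APE1 cuts a quenched THF abasic duplex; % is scaled to controls: 0 for no effect and ±100 for the full control effect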). In outline: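 Endonuclease activity of human APE1 is followed as dequenching when the enzyme incises a tetrahydrofuran abasic site in a short duplex labelled 5'-TAMRA/3'-BHQ-2 (50 nM final), after 15 min enzyme–compound preincubation at room temperature.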

Assay [4] in a line: Counterscreen for APE1 Inhibitors: Fluorescent Dye Displacement Validation Assay (AID 1707).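 Also: plate controls were ThO with dsDNA and no compound for no effect and ThO without dsDNA for full effect.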 In outline:
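Thiazole Orange displacement from dsDNA: 250 nM ThO with 50 nM TAMRA-labelled abasic-site (tetrahydrofuran) duplex in 50 mM Tris-HCl pH7.5, 50mM NaCl, 2 mM MgCl2, 0.01% Tween-20. Loss of endpoint fluorescence (ex 480 nm, em 540 nm) flags DNA binders.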

Assay [5] in a line: qHTS for differential inhibitors of proliferation of Plasmodium falciparum line 7G8 (AID 1815).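 Also: parasite growth measured after three days of incubation.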 Also: potency is read from the fitted curve at half-maximal effect.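 As to activity change, negative = inhibition: plate controls were vehicle wells for no effect and reference inhibitor wells for full effect.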
The nature of assay [6]: qHTS for differential inhibitors of proliferation of Plasmodium falciparum line GB4 (AID 1816).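 Also: parasite growth measured after 72 h incubation.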 Also: potency is read from the fitted curve at half-maximal effect.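 As to activity change, negative = inhibition: 0% = vehicle DMSO and -100% = reference inhibitor.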 As to conditions: Potency: Plasmodium falciparum GB4 proliferation inhibition.
A short description of assay [7]: qHTS for differential inhibitors of proliferation of Plasmodium falciparum line 3D7 (AID 1876). Also: potency is read from the fitted curve at half-maximal effect.
Assay [8] in a line: qHTS for differential inhibitors of proliferation of Plasmodium falciparum line D10 (AID 1877).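 Also: parasites grown with compound for 72 h before DNA staining; plate controls were vehicle wells for no effect and reference inhibitor wells for full effect.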
Assay [9] has as its target Alpha-galactosidase A (Homo sapiens) (UniProt P06280). Kind of assay: Counterscreen for Glucocerebrosidase Inhibitors: qHTS Assay for Human alpha-Galactosidase at pH 4.5 (AID 992). Also: 0% is about no effect. In outline:
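Enzyme at 2 nM final was combined with compound (0.7 nM to 77 uM) and 80 uM 4-methylumbelliferyl alpha-D-galactopyranoside in 50 mM citric acid, 0.005% Tween-20, pH 4.5. After 20 min at room temperature, fluorescence was read (Ex 365/Em 440 nm); AC50 came from Hill fits.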

In assay [10] the target is alpha-glucosidase (Oryza sativa, rice) (UniProt Q653V4). The assay is described as follows: Counterscreen for Glucocerebrosidase Inhibitors: qHTS Assay for Rice alpha-Glucosidase at pH 5.0 (AID 997).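 Also: 0% = full activity with enzyme and -100% = basal without enzyme.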 A digest of the protocol: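 Rice alpha-glucosidase (4 nM final) with 400 uM 4-methylumbelliferyl-alpha-D-glucopyranoside in citrate buffer pH 5.0, 20 min at room temperature, stopped at pH 10; fluorescence 365/440 nm, compounds 0.7 nM–77 uM, AC50 from Hill fits.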

In assay [11] the target is Endonuclease 4 (Escherichia coli (strain K12)) (UniProt P0A6C1). Kind of assay: Counterscreen for APE1 Inhibitors: qHTS Validation Assay for Inhibitors of Endonuclease IV (AID 1708). Also: % is scaled to controls: 0 for no effect and ±100 for the full control effect. In outline:
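E. coli EndoIV at 2 nM final, preincubated 15 min at room temperature with compound, then 50 nM TAMRA/BHQ-2 THF abasic-site duplex added. Buffer: 50 mM Tris-HCl pH 7.5, 50 mM NaCl, 2 mM MgCl2, 1 mM DTT, 0.01% Tween-20. Kinetic fluorescence increase, third minus first read.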

[12] abbreviates: measured here: cell count channel max response.
The mark [13] stands for this setting: measured here: lipid channel max response.

DNA repair nuclease/redox regulator APEX1 (Homo sapiens), sequence (P27695 whole entry, looked up): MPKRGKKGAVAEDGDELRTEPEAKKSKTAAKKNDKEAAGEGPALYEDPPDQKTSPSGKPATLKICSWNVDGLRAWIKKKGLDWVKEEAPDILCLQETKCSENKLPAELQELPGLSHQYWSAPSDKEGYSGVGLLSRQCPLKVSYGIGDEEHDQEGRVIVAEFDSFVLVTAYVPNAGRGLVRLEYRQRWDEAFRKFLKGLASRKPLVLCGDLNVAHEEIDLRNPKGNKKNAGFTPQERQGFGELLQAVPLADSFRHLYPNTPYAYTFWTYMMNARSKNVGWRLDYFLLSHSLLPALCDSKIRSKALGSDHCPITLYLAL
Alpha-galactosidase A (Homo sapiens), sequence (P06280 whole entry, looked up): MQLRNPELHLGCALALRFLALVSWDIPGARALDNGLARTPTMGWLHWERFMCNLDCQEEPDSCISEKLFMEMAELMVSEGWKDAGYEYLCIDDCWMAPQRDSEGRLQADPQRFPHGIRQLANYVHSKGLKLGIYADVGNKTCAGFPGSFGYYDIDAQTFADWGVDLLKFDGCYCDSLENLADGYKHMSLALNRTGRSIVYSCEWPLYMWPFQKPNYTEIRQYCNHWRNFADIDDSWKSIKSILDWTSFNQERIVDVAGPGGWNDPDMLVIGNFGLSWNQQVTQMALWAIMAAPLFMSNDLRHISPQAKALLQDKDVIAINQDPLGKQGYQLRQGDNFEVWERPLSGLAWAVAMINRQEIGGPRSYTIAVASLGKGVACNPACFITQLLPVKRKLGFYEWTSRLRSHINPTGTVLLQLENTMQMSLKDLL

In the case of `CC(C)NCC(O)COc1ccc(CC(N)=O)cc1` (stereo not given), in assay [1], the molecule was classed as inactive. The activity change, negative = inhibition in assay [2] is -4.52% (inactive). Also, the max response was -32.1% in assay [2] (setting [12]) and -32.6% in [2] (setting [13]). Moreover, the Potency entry in assay [3], in [4], in [5], in [6], in [7] and in assay [8] was “inactive” throughout.

As for `CNc1cc(NS(=O)(=O)c2ccc(N)cc2)nc(NC)n1`, the molecule was called inactive in [9], in [10] and in assay [1]. In addition, in assay [2], the activity change, negative = inhibition was 0.422% (inactive). Also, the max response is -14.7% in [2] (setting [12]) and -14.3% in [2] (setting [13]). Moreover, the Potency entry in assay [3], in [4], in assay [5], in assay [6], in [7] and in [8] was “inactive” throughout.

As to `Cc1cccc(C)c1OCC(N)C(C)C` (stereo not given), the outcome in assay [1] was inactive. Besides, the activity change, negative = inhibition in assay [2] was 0.702% (inactive). Moreover, the max response in assay [2] (setting [12]) came out at 60.7%; in assay [2] (setting [13]), 59.8%. In addition, the Potency entry in assay [3], in assay [4], in [11], in assay [7] and in [8] was “inactive” each time. In addition, the Potency in assay [5] was 11.2 µM (active).

`NCCCNCCCCNCCCN`: the result in assay [9], in [10] and in [1] was inactive. The activity change, negative = inhibition in [2] was 1.21% (inactive). The max response in [2] (setting [12]) is 9.8%; in assay [2] (setting [13]) it was 13.5%. In addition, the Potency result in [3], in assay [4], in [5], in assay [6], in assay [7] and in [8] was “inactive” in each case.

In the case of `NC(N)=NC(N)=Nc1ccccc1`, the result in assay [9], in assay [10] and in assay [1] was inactive. Besides, the activity change, negative = inhibition in assay [2] is -1.27% (inactive) and 5.81% (inactive). Besides, the max response was 10.6% and 8.56% in assay [2] (setting [12]); 10.2% and 16.5% in [2] (setting [13]). Besides, the Potency result in assay [3], in assay [4], in [11] and in assay [5] was “inactive” in each case.

On to `Nc1ccc(CCNc2ncnc3c2ncn3C2OC(CO)C(O)C2O)cc1` (stereo not given), for which the call in [1] was inactive. Also, the Potency result in [3], in [4] and in assay [11] was “inactive” each time.

For `COc1ccccc1N1CCN(CCCNc2c(C)c(=O)n(C)c(=O)n2C)CC1`, the molecule was classed as inactive in [9], in [10] and in assay [1]. The activity change, negative = inhibition in assay [2] is -0.317% (inactive). In addition, the max response in assay [2] (setting [12]) amounted to 38.5%; in assay [2] (setting [13]), 37.3%. Also, the Potency result in assay [3], in assay [4], in assay [11] and in [5] was “inactive” throughout. Besides, the Potency in assay [7] is 8.91 µM (active).

In the case of `CC1CCN(CC[C@H]2CCCN2S(=O)(=O)c2cccc(O)c2)CC1`, in assay [1], the molecule was classed as inactive. For the same molecule, the activity change, negative = inhibition in assay [2] was 5.39% (inactive) and 1.08% (inactive). Moreover, the max response is 7.6% and -15.4% in assay [2] (setting [12]); 15.3% and -11.1% in assay [2] (setting [13]). The Potency entry in assay [3], in assay [4], in assay [11] and in [8] was “inactive” each time. Moreover, the Potency in assay [6] was 12.6 µM (active).

In the case of `NC(N)=NC(N)=Nc1cccc(Cl)c1`, the call in assay [9], in [10] and in assay [1] was inactive. Further, in assay [2], the activity change, negative = inhibition was 3.33% (inactive) and -0.622% (inactive). Moreover, the max response in assay [2] (setting [12]) is 13.6% and -27.3%; in assay [2] (setting [13]), 18.7% and -27.9%. Further, the Potency result in [3], in assay [4] and in assay [11] was “inactive” each time. Also, the Potency in assay [7] is 11.2 µM (active).

Regarding `CCC(=O)N1CCN(C(=O)c2ccccc2)CC1`, the outcome in [9], in assay [10] and in [1] was inactive. Further, the activity change, negative = inhibition in assay [2] was 0.685% (inactive). The max response is -9.69% in assay [2] (setting [12]) and -7.51% in assay [2] (setting [13]). In addition, the Potency entry in [3] and in assay [4] was “inactive” throughout.

Consider `CN1CCC2(CCN3CCc4c(oc5ccccc45)C3C2)N(C)C1=O` (stereo not given), for which the call in [1] was inactive. Also, in assay [2], the activity change, negative = inhibition is -0.497% (inactive). Also, the max response in assay [2] (setting [12]) is 45.8%; in assay [2] (setting [13]) it was 48%. Also, the Potency entry in assay [3], in [4], in assay [11], in [6] and in assay [8] was “inactive” in each case.

Take `COc1cc(CNC(=O)CCCCCCC(C)C)ccc1O`: the molecule was called inactive in [9], in [10] and in assay [1]. For the same molecule, the activity change, negative = inhibition in assay [2] is 0.247% (inactive). In addition, the figures for the max response in assay [2] (setting [12]) and in assay [2] (setting [13]) were 14.5% and 14.2%, respectively. Besides, the Potency result in assay [3], in assay [4], in assay [11] and in assay [8] was “inactive” in each case.

(Values after PubChem BioAssay (NCATS).)
